In assay [1] the target is Sphingosine kinase 1 (Homo sapiens) (UniProt Q9NYA1). The conditions noted are these: at 1 µM.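 Also: mean SPHK1 inhibition value reported from the GSK PKIS kinase panel screen.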
In assay [2] the target is T1, Sphingosine kinase 2 (Homo sapiens) (UniProt Q9NRA0).
T1 sequence (whole entry): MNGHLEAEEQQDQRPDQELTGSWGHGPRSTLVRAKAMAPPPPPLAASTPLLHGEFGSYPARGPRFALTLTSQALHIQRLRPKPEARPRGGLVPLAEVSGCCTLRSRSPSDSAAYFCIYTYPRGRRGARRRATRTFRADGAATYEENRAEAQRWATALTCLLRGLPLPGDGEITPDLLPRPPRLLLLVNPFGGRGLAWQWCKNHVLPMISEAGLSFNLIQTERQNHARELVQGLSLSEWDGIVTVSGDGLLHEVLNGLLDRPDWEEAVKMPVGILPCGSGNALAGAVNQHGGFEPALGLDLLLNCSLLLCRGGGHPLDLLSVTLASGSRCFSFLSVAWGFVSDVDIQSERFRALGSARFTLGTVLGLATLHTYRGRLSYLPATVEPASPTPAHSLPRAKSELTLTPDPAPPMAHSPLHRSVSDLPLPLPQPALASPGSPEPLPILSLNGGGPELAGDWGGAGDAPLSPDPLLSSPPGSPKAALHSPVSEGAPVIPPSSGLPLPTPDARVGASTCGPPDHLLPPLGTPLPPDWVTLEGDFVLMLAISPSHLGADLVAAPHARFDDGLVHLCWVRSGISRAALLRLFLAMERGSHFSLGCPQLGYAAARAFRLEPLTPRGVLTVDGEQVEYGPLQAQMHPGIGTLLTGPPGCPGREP
The conditions noted are these: at 0.1 µM.

For assay [3], the target named is T1, Sphingosine kinase 2 (Homo sapiens). As to conditions: at 1 µM.
Assay [4] addresses Casein kinase II subunit alpha (Homo sapiens) (UniProt P68400). The conditions noted are these: at 0.1 µM.
The target is the same in assay [5]. As to conditions: at 1 µM.
Assay [6] addresses T2, Inhibitor of nuclear factor kappa-B kinase subunit alpha (Homo sapiens) (UniProt O15111).
T2 sequence (whole entry): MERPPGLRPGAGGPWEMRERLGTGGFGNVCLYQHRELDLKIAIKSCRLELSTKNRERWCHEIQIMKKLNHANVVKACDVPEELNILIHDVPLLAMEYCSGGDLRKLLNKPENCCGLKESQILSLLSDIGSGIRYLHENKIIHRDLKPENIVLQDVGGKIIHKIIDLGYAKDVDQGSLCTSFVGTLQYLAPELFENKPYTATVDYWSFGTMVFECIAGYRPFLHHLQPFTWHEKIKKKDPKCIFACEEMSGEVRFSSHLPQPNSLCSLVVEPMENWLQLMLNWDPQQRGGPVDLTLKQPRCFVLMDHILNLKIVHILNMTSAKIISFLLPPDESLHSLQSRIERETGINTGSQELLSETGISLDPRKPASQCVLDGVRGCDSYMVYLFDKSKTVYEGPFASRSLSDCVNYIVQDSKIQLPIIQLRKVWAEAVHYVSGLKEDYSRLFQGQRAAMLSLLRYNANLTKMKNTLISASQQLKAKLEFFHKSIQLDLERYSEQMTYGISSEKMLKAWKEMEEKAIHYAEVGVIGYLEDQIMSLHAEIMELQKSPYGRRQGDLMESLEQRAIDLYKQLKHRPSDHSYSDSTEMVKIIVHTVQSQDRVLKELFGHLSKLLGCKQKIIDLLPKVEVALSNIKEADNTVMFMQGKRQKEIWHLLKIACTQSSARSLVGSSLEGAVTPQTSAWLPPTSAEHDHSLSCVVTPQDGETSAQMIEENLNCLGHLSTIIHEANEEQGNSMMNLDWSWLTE
The conditions noted are these: at 0.1 µM.

For assay [7], the target named is T2, Inhibitor of nuclear factor kappa-B kinase subunit alpha (Homo sapiens). As to conditions: at 1 µM.
Assay [8] concerns the target T3, Inhibitor of nuclear factor kappa-B kinase subunit beta (Homo sapiens) (UniProt O14920).
T3 sequence (whole entry): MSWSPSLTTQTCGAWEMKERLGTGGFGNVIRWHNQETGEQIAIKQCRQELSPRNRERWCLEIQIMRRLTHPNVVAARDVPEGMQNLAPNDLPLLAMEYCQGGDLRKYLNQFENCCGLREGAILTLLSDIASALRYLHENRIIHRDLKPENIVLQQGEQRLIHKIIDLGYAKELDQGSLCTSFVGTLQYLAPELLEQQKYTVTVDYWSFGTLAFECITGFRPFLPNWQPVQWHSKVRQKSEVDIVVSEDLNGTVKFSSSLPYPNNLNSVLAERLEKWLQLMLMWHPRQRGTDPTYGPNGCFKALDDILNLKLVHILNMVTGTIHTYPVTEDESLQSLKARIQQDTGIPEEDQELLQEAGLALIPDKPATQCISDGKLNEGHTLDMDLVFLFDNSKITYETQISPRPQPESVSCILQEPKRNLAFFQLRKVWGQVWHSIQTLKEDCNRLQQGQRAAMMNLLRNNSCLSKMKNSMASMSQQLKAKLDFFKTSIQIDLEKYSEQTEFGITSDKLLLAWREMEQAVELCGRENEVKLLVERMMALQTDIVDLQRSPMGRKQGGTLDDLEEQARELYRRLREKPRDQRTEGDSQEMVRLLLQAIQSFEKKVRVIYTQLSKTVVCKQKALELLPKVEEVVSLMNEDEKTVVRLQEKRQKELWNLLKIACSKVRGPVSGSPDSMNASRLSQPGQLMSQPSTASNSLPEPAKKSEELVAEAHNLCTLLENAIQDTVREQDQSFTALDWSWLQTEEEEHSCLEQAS
The conditions noted are these: at 0.1 µM.

The target in assay [9] is T3, Inhibitor of nuclear factor kappa-B kinase subunit beta (Homo sapiens). As to conditions: at 1 µM.
The target of assay [10] is T4, Inhibitor of nuclear factor kappa-B kinase subunit epsilon (Homo sapiens) (UniProt Q14164).
T4 sequence (whole entry): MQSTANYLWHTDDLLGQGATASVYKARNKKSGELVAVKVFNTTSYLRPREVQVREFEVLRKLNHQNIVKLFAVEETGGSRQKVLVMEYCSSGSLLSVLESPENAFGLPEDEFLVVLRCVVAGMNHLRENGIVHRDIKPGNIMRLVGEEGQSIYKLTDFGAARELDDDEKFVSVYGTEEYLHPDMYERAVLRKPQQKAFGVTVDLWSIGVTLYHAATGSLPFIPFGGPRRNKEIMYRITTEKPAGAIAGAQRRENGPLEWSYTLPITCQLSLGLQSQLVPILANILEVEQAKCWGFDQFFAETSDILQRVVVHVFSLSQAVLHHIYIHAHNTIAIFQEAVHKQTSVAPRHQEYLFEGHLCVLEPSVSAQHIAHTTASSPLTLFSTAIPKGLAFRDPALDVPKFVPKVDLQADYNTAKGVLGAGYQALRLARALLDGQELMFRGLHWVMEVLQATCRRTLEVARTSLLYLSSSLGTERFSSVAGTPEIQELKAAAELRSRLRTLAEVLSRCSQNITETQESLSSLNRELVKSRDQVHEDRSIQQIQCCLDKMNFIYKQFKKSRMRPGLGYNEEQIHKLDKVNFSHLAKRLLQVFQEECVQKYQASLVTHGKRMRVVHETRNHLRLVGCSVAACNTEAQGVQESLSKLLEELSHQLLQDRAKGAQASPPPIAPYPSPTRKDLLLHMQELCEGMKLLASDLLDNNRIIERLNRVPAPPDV
The conditions noted are these: at 0.1 µM.

Assay [11] concerns the target T4, Inhibitor of nuclear factor kappa-B kinase subunit epsilon (Homo sapiens). The conditions noted are these: at 1 µM.
Assay [12] deals with T5, Serine/threonine-protein kinase Nek1 (Homo sapiens) (UniProt Q96PY6).
T5 sequence (whole entry): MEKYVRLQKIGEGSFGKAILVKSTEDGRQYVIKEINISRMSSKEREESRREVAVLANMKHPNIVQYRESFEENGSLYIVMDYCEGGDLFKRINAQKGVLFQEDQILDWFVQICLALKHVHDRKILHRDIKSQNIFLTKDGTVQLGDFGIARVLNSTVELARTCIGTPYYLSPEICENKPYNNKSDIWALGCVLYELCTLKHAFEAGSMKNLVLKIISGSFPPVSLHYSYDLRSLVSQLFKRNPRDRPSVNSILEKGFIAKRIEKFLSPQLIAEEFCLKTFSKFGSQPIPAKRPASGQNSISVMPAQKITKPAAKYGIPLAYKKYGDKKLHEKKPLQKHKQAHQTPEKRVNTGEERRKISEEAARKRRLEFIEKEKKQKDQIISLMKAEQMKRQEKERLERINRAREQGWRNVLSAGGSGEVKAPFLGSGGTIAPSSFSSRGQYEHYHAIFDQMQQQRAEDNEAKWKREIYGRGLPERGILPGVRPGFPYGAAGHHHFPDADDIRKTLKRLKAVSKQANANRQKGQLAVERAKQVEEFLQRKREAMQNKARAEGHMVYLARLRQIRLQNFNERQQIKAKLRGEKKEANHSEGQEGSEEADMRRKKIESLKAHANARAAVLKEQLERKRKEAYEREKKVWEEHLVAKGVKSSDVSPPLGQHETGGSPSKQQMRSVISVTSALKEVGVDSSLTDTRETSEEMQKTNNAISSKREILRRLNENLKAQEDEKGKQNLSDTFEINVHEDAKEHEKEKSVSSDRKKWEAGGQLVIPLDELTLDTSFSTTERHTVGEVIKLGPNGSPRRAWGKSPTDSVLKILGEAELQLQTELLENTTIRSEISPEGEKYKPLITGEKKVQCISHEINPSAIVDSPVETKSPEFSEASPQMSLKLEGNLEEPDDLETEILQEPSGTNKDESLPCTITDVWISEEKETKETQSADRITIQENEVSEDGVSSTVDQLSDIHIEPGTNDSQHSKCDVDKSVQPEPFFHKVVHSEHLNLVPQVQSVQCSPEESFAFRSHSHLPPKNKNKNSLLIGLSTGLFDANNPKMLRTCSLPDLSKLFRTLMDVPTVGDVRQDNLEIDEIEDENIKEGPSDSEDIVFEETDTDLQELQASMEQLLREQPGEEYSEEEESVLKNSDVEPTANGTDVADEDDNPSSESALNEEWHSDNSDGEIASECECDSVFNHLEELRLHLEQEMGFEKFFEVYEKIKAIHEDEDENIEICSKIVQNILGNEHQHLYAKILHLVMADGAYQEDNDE
As to conditions: at 0.1 µM.

Assay [13] concerns the target T5, Serine/threonine-protein kinase Nek1 (Homo sapiens). As to conditions: at 1 µM.
The target of assay [14] is T6, Serine/threonine-protein kinase Nek2 (Homo sapiens) (UniProt P51955).
T6 sequence (whole entry): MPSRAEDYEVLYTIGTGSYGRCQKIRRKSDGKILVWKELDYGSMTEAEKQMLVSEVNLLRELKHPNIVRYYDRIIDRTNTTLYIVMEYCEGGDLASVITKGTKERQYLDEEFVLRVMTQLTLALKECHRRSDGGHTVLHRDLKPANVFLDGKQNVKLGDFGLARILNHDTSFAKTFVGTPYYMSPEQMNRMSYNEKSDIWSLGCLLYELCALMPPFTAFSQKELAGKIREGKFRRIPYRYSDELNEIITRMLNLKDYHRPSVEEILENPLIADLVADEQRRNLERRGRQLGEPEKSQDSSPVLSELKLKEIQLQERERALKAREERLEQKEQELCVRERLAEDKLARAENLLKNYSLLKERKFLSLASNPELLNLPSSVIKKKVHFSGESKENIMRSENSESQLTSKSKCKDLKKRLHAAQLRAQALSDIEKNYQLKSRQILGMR
As to conditions: at 0.1 µM.

Assay [15] addresses T6, Serine/threonine-protein kinase Nek2 (Homo sapiens). The conditions noted are these: at 1 µM.
The target of assay [16] is Serine/threonine-protein kinase Nek6 (Homo sapiens) (UniProt Q9HC98). As to conditions: at 0.1 µM.
Assay [17] has the same target. As to conditions: at 1 µM.
Assay [18] addresses Serine/threonine-protein kinase Nek7 (Homo sapiens) (UniProt Q8TDX7). As to conditions: at 0.1 µM.
Assay [19] shares this target. As to conditions: at 1 µM.
Assay [20] concerns the target T7, Serine/threonine-protein kinase Nek9 (Homo sapiens) (UniProt Q8TD19).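 Also: reported value is the mean percent inhibition of NEK9.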
T7 sequence (whole entry): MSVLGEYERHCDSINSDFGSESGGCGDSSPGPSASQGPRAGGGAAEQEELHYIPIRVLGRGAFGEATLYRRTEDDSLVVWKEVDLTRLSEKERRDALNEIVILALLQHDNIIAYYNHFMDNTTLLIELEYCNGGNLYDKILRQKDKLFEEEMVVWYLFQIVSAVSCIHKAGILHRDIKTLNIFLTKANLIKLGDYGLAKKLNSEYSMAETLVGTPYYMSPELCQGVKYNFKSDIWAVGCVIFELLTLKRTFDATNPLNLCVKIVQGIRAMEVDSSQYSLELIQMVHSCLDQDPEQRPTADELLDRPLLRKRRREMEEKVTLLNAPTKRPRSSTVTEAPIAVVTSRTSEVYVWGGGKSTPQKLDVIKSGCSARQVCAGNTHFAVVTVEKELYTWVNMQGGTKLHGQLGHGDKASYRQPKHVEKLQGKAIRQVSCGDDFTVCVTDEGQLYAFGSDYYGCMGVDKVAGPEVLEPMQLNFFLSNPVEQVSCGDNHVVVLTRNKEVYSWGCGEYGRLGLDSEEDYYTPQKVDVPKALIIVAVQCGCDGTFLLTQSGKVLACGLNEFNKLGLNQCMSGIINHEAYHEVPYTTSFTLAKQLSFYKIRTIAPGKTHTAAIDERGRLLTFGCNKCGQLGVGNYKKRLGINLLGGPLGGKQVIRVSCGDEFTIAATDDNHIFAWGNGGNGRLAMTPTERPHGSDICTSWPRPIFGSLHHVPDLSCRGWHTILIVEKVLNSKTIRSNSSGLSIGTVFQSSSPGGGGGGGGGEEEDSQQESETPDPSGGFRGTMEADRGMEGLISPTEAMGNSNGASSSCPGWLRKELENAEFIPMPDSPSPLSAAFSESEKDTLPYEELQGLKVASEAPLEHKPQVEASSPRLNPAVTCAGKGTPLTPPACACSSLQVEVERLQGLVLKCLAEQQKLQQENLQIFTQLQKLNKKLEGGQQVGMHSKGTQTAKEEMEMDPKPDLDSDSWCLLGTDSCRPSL
The conditions noted are these: at 0.1 µM.

Structures are written as SMILES.

Sequence of Serine/threonine-protein kinase Nek7 (Homo sapiens) (Q8TDX7 whole entry, looked up): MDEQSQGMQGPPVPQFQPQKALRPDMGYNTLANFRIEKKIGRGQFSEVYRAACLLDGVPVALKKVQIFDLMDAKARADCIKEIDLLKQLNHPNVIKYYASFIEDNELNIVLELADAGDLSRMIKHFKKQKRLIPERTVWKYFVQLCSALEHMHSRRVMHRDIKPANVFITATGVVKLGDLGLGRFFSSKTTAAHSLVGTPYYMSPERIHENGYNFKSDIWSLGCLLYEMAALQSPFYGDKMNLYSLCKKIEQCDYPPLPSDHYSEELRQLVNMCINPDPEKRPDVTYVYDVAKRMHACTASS
Sequence of Serine/threonine-protein kinase Nek6 (Homo sapiens) (Q9HC98 whole entry): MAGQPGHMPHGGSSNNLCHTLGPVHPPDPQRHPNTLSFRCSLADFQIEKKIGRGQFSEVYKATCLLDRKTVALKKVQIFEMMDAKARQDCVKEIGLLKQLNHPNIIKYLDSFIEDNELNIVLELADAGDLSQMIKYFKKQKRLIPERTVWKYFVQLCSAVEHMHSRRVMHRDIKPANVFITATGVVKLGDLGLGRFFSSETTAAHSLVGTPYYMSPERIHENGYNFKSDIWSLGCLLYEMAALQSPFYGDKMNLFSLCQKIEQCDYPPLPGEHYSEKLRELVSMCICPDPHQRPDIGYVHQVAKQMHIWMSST
Sequence of Casein kinase II subunit alpha (Homo sapiens) (P68400 whole entry, looked up): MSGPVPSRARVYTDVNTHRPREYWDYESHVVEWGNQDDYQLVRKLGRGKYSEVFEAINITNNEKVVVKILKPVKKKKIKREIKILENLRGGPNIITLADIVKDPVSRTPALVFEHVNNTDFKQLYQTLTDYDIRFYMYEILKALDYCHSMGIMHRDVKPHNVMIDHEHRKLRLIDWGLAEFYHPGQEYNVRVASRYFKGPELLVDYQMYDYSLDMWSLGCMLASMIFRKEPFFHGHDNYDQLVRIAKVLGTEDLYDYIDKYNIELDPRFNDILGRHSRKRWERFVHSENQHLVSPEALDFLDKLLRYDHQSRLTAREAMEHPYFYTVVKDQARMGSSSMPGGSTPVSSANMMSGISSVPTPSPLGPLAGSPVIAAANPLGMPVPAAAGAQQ
Sequence of Sphingosine kinase 1 (Homo sapiens) (Q9NYA1 whole entry): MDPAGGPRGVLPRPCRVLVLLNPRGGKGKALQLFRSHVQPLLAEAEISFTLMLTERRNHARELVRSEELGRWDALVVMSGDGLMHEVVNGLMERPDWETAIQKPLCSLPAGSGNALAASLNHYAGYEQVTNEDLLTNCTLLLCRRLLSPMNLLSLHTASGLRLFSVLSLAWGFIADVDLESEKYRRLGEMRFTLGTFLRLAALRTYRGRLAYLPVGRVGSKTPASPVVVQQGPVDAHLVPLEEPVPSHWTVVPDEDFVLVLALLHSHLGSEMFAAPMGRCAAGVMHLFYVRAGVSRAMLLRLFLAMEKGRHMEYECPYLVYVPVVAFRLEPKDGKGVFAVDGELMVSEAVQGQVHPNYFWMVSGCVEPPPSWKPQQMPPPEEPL

For the molecule `CCn1c(-c2nonc2N)nc2cnc(Oc3cccc(NC(=O)c4ccc(N(C)C)cc4)c3)cc21`, the inhibition was -3.07% in assay [1]; 0% in assay [2]; 2.32% in [3]; 0.64% in assay [4]; 0.04% in assay [5]; 5.93% in assay [6]. Also, the inhibition in assay [7] turned out to be 2.52%; in assay [8] it was 2.96%; in [9], 1.85%; in assay [10], 3.07%; in [11], 14.1%; in [12], 1.17%. In addition, the inhibition in [13] was found to be 4.28%; in assay [14], 2.85%; in [15], 1.24%; in [16], 0.89%; in [17], 2.25%; in [18], 3.09%. The results for the inhibition in [19] and in assay [20] were 1.46% and 7.55%, respectively.

For the origin of these results see ChEMBL document CHEMBL1961873, “Compounds: GSK PKIS; Assays: Nanosyn kinase panel” (2012).
